Among the data in PubChem BioAssay are outcome and inhibition values, retold here.

For some assays here: Entries with a potency or affinity are not part of this list. The source made the active and inactive calls.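 Rule for the calls, unless noted: active = primary screen hit whose fluorescence ratio, in both repeats, exceeds the weak agonist control mean by 3 SD; inactive = the rest.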

Assay [1] concerns TRPC4 beta (transient receptor potential cation channel C4), mouse. Nature of the assay: activators of mouse TRPC4 channel, confirmation, cell-based, Fluo4 calcium, HEK293 TRPC4beta/mu-opioid, duplicates, 10 µM (AID 2426;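 active = fluorescence ratio normalized to control raised more than 50% in primary screen plus both repeat runs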). To be noted: Fluo4 calcium fluorescence, at 10 µM; active compounds read high.
The test system of assay [2] is transient receptor potential cation channel C4 beta (TRPC4), mouse. The assay is described as follows: activators of mouse TRPC4 channel, confirmation, cell-based, second round, Fluo4, HEK293 TRPC4beta/mu-opioid, 1 µM (AID 2461;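 active = primary screen active and over 50% activation in each of two duplicate runs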). To be noted: Fluo4 calcium fluorescence, at 1 µM; active compounds read high.
Assay [3] concerns TRPC4 (transient receptor potential cation channel C4 beta), mouse. The assay is described as follows: positive allosteric modulators of mouse TRPC4, confirmation, cell-based, second round, Fluo-4, HEK293 TRPC4beta/mu-opioid, 1 µM (AID 2554). The following applies: DAMGO EC20, Fluo-4 calcium flux, at 1 µM; active compounds read high. On the technique in general: A change in cytosolic calcium serves as a functional read-out for many receptors and channels.

Assay [4] deals with TRPC4 beta (transient receptor potential cation channel C4), mouse. Nature of the assay: positive allosteric modulators of mouse TRPC4, confirmation, cell-based, Fluo-4, HEK293 TRPC4beta/mu-opioid (AID 2555;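 active = primary screen hit whose calcium fluorescence ratio, in both repeats, exceeds the weak agonist control mean by 3 SD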). The following applies: DAMGO EC20, Fluo-4 calcium flux, at 10 µM; active compounds read high.
Assay [5] deals with Short transient receptor potential channel 4 (Mus musculus) (UniProt Q9QUQ5). The assay is described as follows: inhibitors of mouse TRPC4 channel, confirmation, cell-based, Fluo4, HEK293 TRPC4beta/mu-opioid (AID 2636;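 active = calcium signal cut by more than 3 SD below the full-agonist control yet still positive, in both repeats and the earlier primary screen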). The following applies: DAMGO, Fluo4 calcium flux, at 10 µM; active compounds read high.
Chain of Short transient receptor potential channel 4 (Mus musculus) (Q9QUQ5 whole entry, looked up): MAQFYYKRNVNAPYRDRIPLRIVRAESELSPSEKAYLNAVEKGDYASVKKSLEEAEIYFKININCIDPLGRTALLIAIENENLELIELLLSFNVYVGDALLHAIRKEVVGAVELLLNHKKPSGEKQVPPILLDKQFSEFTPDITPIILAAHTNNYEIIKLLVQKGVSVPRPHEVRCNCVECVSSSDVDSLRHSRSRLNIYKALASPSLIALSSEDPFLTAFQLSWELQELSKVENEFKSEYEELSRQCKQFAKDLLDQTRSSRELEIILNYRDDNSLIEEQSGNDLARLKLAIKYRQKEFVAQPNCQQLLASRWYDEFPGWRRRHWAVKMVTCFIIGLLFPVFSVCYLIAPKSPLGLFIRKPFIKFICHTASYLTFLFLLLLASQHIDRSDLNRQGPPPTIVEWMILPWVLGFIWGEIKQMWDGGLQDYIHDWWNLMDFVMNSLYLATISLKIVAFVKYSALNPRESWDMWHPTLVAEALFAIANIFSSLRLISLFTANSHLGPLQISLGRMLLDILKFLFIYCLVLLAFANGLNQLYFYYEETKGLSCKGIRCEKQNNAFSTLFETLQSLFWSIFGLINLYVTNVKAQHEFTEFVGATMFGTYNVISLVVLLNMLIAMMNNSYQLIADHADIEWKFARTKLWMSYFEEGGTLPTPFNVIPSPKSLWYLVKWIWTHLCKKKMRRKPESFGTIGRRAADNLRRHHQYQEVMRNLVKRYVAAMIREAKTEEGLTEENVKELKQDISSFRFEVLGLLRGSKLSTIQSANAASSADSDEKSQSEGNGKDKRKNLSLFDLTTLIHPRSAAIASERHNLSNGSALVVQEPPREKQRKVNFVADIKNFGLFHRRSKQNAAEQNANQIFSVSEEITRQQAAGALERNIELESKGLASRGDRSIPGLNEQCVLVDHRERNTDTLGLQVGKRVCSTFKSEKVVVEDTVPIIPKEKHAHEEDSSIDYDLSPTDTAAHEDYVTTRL
Assay [6] shares this target. The assay is described as follows: inhibitors of mouse TRPC4 channel, confirmation, cell-based, second round, Fluo4, HEK293 TRPC4beta/mu-opioid, 1 µM (AID 2637;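 active = calcium signal ratio cut to more than 3 SD under the fully stimulated control mean yet still positive, in both repeats and the primary screen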;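 for inhibition: percent of integrated ratio relative to wells lacking test compound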). To be noted: Fluo4 calcium flux, DAMGO, at 1 µM; active compounds read high.
Assay [7] has the same target. The assay is described as follows: mouse TRPC4 channel activators, dose response, cell-based, HEK293 TRPC4/mu-opioid, Fluo-4 calcium (AID 434937;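 active = primary screen activator hit with a dose response curve and TRPC4 channel activation at any tested dose; inactive = no activation, no dose response, or not a primary hit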).
Assay [8] shares this target. Nature of the assay: TRPC4 positive allosteric modulators, dose response, cell-based, HEK293 TRPC4/mu-opioid, Fluo-4 calcium, EC20 DAMGO (AID 434941;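 active = earlier screen potentiator hit that boosts the TRPC4 ion channel at some dose, with a dose response; inactive = no potentiation, no dose response, or not a prior hit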;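 note: calcium entry triggered by an EC20 dose of DAMGO at the co-expressed mu-opioid receptor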).
Assay [9] deals with Short transient receptor potential channel 6 (Mus musculus) (UniProt Q61143). The assay is described as follows: inhibition of mouse TRPC6 channel, confirmation, selectivity assay for TRPC4 inhibitor project, cell-based, HEK293, membrane potential dye, duplicate (AID 434948;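 active = active in primary screen and both duplicates, each dropping signal beyond three positive-control SD with fluorescence still positive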). The following applies: HEK293 TRPC6, membrane potential dye fluorescence, at 10 µM, stimulated with maximal-effect acetylcholine; active compounds read high.
Chain of Short transient receptor potential channel 6 (Mus musculus) (Q61143 whole entry, looked up): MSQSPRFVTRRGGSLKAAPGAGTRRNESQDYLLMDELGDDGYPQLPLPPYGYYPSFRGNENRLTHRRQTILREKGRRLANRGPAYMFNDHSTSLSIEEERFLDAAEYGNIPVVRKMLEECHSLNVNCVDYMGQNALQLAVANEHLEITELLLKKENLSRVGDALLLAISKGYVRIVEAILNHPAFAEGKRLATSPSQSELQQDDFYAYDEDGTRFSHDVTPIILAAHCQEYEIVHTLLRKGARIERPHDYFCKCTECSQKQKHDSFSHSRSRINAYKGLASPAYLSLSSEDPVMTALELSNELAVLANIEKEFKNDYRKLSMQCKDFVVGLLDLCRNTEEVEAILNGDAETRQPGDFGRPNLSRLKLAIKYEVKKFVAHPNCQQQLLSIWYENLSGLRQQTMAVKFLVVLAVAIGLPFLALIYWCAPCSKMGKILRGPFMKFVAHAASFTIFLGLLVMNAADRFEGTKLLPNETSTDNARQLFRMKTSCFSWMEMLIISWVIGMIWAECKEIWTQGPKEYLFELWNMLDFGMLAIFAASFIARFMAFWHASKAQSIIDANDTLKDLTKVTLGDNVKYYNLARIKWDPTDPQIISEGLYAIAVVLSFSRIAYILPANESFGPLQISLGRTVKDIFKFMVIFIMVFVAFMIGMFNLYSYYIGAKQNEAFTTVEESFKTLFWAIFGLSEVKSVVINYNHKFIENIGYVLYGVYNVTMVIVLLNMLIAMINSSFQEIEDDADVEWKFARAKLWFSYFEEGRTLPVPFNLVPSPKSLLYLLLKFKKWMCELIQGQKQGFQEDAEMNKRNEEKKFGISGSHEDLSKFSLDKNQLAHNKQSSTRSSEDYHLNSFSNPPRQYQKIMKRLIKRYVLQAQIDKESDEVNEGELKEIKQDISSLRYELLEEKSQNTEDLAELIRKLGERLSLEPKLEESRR

For assay [10] the target is unchanged. The assay is described as follows: activation of mouse TRPC6 channel, confirmation, selectivity assay for TRPC4 activator project, cell-based, HEK293, membrane potential dye, duplicate (AID 434950;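 active = membrane potential signal rise above negative control mean plus 3 SD in both duplicates, also active in the earlier TRPC4 screen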). To be noted: HEK293 TRPC6, membrane potential fluorescence, at 10 µM; active compounds read high.
For assay [11] the target is unchanged. The assay is described as follows: TRPC6 potentiation by TRPC4 potentiator hits, confirmation, selectivity assay for TRPC4 potentiator project, HEK293 cells, membrane potential dye, duplicate (AID 434952;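 active = compound raising the membrane signal above positive-control mean plus 3 SD in both repeats, and a primary screen hit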). The following applies: HEK293 TRPC6, membrane potential dye fluorescence, at 10 µM, maximal acetylcholine added after compound; active compounds read high.
Assay [12] addresses Short transient receptor potential channel 4 (Mus musculus) (UniProt Q9QUQ5). Nature of the assay: calcium flux activators in TRPC4/5HT1a cells, counter-screen for TRPC4 activator project, cell-based, second counter screen, HEK293 TRPC4/5HT1a, Fluo-4 (AID 434977;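 active = calcium signal rise above buffer-control mean plus 5 SD in both duplicates, and also a hit in the primary screen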). To be noted: Fluo-4 calcium flux, at 10 µM; active compounds read high.
A short description of assay [13]: calcium flux inhibitors in TRPC4/5HT1a cells, confirmation, counter-screen for TRPC4 inhibitor project, cell-based, second counter screen, HEK293 TRPC4/5HT1a, Fluo-4 (AID 434978;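 active = primary screen active whose calcium signal fell more than 3 SD beyond the full-serotonin control mean in both duplicate plates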;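 for outcome: serotonin given first at submaximal then at maximal dose after compound preincubation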). The following applies: Fluo-4 calcium flux, at 10 µM, serotonin added to trigger calcium flux; active compounds read high.
Assay [14] relates to TRPC4 (mouse), co-expressed with 5HT1a in HEK293. Nature of the assay: calcium flux potentiators in TRPC4/5HT1a cells, confirmation, counter-screen for TRPC4 potentiator project, cell-based, second counter screen, HEK293 TRPC4/5HT1a, Fluo-4 (AID 434979;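 active = signal rise over 3 SD above mean of control wells given weak agonist, in both repeats and first screen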). To be noted: Fluo-4 calcium flux, at 10 µM, serotonin added at its EC20 dose; active compounds read high.
The nature of assay [15]: calcium flux activation in mu-opioid HEK293 cells, confirmation, counter-screen for TRPC4 activator project, cell-based, HEK293 mu-opioid receptor line (AID 449723;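 active = hit in primary screen, with calcium signal over 5 SD above buffer well mean in both duplicates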;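 note: counter screen cells carry the mu-opioid receptor alone and lack TRPC4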). To be noted: Fluo-4 calcium fluorescence, at 10 µM; active compounds read high.
Assay [16] in a line: calcium flux enhancement in mu-opioid HEK293 cells, confirmation, counter-screen for TRPC4 allosteric potentiator project, cell-based, HEK293 mu-opioid receptor line (AID 449724;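 active = calcium signal rise more than 3 SD above the low-dose agonist control mean, in both duplicate plates and the primary screen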;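 note: HEK293 cells carrying mu-opioid receptor only with no TRPC4 channel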). To be noted: Fluo-4 calcium flux, at 10 µM, compound added before EC20 DAMGO stimulus; active compounds read high.

For `O=C(O)c1cc(NN=C2c3ccccc3-c3ccccc32)ccc1Cl`, the outcome in [1], in assay [2], in assay [3], in [4], in assay [6] and in [7] was inactive. For the same molecule, the outcome in [8], in assay [10], in assay [11], in assay [12], in assay [14] and in assay [15] was inactive. For the same molecule, the outcome in assay [16] was inactive. Also, the inhibition – broadly, the relative decrease from the control value, in per cent – was 98% (active) in assay [5], 32% (active) in [9] and 11.8% (active) in assay [13].

On to `CCOCc1cn(CC(=O)c2ccc(Cl)cc2)c(C)nc1=N`, for which the result in assay [1], in assay [2], in assay [3], in assay [4], in assay [7] and in assay [8] was inactive. Besides, the outcome in assay [9], in [10], in assay [11], in [12], in assay [14] and in assay [15] was inactive. In assay [16], the result was inactive. The results for the inhibition in assay [5], in assay [6] and in assay [13] were 97% (active), 72% (active) and 13% (active), respectively.

As for `CCCCC[n+]1cccc2c3ccccc3ccc21`, the outcome in [1], in [2], in assay [3], in [4], in assay [6] and in [7] was inactive. The result in assay [8], in assay [10], in assay [11], in assay [12], in assay [14] and in assay [15] was inactive. In addition, the outcome in assay [16] was inactive. In addition, the figures for the inhibition in [5], in [9] and in assay [13] were 93% (active), 29% (active) and 28.4% (active), respectively.

For `Cc1c(N(C)S(=O)(=O)c2cc(C(=O)NCC3CCCO3)ccc2Cl)c(=O)n(-c2ccccc2)n1C` (stereo not drawn), the result in [1], in assay [2], in [3], in [4], in assay [7] and in assay [8] was inactive. Besides, the molecule was called inactive in [9], in assay [10], in assay [11], in assay [12], in [13] and in assay [14]. The outcome in assay [15] and in assay [16] was inactive. Besides, the inhibition in [5] is 84% (active); in assay [6], 45% (active).

With `O=C(Nc1ccc(Oc2ccccc2)nc1)C1CCN(Cc2ccccc2)CC1`, the result in assay [1], in assay [2], in [3], in assay [4], in assay [6] and in assay [7] was inactive. Also, the outcome in assay [8], in assay [9], in [10], in assay [11], in assay [12] and in assay [14] was inactive. For the same molecule, the result in assay [15] and in assay [16] was inactive. Further, the inhibition in [5] is 74% (active); in [13], 32.6% (active).

`Cc1ccc(C)c2[nH]c(=O)c(CN(CC3CCCO3)C(=S)NCc3ccco3)cc12` (stereo not drawn): the outcome in assay [1], in assay [2], in [3], in assay [4], in assay [6] and in [7] was inactive. Further, the result in assay [8], in assay [9], in assay [10], in assay [11], in [12] and in assay [14] was inactive. In addition, the outcome in assay [15] and in assay [16] was inactive. For the same molecule, the inhibition in assay [5] is 79% (active); in assay [13], 37.5% (active).

For `O=C(NCCN1CCOCC1)c1cc2sccc2n1Cc1ccc(F)cc1`, the outcome in assay [1], in assay [2], in assay [3], in assay [4], in assay [7] and in [8] was inactive. Also, the result in assay [9], in assay [10], in [11], in assay [12], in assay [14] and in assay [15] was inactive. In addition, in assay [16], the outcome was inactive. Also, the inhibition is 74% (active) in assay [5], 49% (active) in assay [6] and 33.8% (active) in [13].

Take `CCCn1c(=O)c2ccccc2n2c(SCCOc3ccc(C)cc3)nnc12`: the result in assay [1], in assay [2], in [3], in assay [4], in assay [6] and in assay [7] was inactive. Besides, the outcome in [8], in [9], in assay [10], in assay [11], in assay [12] and in assay [14] was inactive. Further, the result in [15] and in assay [16] was inactive. Further, the inhibition in [5] is 77% (active); in [13], 46.3% (active).
